# LANA-H2A inh – blocks KSHV LANA binding to histone H2A/H2B; Q9QR71; 320,000 compounds, 0.6% hits; cell-free LANA-H2A/H2B peptide, fluorescence polarization; inhibition, % (concentration not given with the values); in the data active means inhibition mostly above about 10%, no sharp cut-off; inactive means mostly below about 6.7%
# Target sequence (Q9QR71 whole entry, looked up): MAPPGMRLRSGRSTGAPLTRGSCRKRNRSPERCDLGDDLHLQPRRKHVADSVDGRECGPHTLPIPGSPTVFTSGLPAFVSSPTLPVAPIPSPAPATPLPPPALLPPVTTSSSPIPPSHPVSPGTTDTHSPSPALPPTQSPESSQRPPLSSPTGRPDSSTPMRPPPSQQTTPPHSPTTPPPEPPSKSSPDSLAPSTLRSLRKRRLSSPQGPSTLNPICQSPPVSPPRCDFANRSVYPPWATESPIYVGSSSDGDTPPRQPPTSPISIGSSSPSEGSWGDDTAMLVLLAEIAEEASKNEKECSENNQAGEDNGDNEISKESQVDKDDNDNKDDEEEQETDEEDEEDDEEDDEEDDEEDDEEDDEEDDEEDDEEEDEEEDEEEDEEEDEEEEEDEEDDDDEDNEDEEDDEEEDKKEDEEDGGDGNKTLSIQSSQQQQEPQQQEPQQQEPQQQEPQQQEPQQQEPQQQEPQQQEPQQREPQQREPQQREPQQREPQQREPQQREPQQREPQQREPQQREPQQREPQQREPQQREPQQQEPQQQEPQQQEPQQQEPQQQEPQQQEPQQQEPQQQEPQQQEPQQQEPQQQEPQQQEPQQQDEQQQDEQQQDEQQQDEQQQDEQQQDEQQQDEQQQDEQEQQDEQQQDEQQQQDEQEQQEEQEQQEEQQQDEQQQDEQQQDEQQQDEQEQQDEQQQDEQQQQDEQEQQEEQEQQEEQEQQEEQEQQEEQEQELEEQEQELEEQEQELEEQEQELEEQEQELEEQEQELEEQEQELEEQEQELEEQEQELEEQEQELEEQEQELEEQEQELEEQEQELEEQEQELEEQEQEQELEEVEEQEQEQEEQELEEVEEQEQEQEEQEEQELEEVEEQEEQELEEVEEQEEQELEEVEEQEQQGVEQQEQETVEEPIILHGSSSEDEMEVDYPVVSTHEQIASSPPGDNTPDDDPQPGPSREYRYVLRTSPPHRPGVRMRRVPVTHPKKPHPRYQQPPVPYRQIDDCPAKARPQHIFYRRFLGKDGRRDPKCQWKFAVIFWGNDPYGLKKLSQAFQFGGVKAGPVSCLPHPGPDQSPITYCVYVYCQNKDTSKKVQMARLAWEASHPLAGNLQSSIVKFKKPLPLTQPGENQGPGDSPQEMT
# NOD2-RIPK2 inh – NOD2-RIPK2 protein interaction inhibition; inhibition, % at 4.98 µM; CHO BLA complementation NOD2-RIPK2, CCF4 ratio; O43353; 360,000 compounds, 0.38% hits; in the data active means inhibition above about 21%;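 further: 0% = vehicle only and 100% = reference blocker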
# HTR2A ag – activates the mouse 5-HT2A serotonin receptor | CHO-K1 mHTR2A beta-arrestin complementation, luminescence; percent of 30 µM serotonin response | activation, % at 7.6 µM | P35363 | 360,000 compounds, 0.66% hits;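 active means activation above a run cutoff, the mean activation of all tested compounds plus 3 SD, cut at about 14% in these data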;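 further: 0% = plate median of compound wells and 100% = 30 µM serotonin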
# Rtt109 Vps75 – inhibitors of Candida albicans Rtt109/Vps75 histone acetyltransferase | purified Rtt109/Vps75, ThioGlo CoA-SH fluorescence, 4 h | inhibition, % at 34.9 µM | 330,000 compounds, 0.16% hits | AID 540336;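 active means inhibition of at least 50% in every replicate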
# TLR9-MyD88 inh – blocks human TLR9 binding to MyD88; AID 504734; Q9NR96+Q99836; 340,000 compounds, 0.21% hits; inhibition, % at 4.98 µM; CHO BLA complementation TLR9-MyD88, CCF4 FRET ratio;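 active means inhibition above the mean over all tested compounds plus 3 SD, cut at about 21% in these data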;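 further: 0% = DMSO only wells and 100% = clavulanate BLA inhibitor control wells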
# TLR4-MyD88 BLA – inhibitors of human TLR4-MyD88 binding; O00206+Q99836; HeLa CL3-4 TLR4/MyD88 BLA complementation, FRET ratio; inhibition, % at 8.4 µM; 200,000 compounds, 0.18% hits; in the data active means inhibition above about 25%;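 further: 0% = vehicle and 100% = reference inhibitor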
# OPRM1 ag – OPRM1 agonism in mouse HTR2A counterscreen | shares compounds with HTR2A ag | U2OS OPRM1 beta-arrestin PathHunter, luminescence; DMSO 0%, DAMGO 9.3 µM 100% | activation, % at 9.3 µM | 2,300 compounds, 5.3% hits | AID 624380;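 active means mean activation above the mean of DMSO-only wells plus 3 SD, cut at about 0.5% in these data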
# HTR2A ag conf – mouse HTR2A agonism confirmed; activation, % at 7.6 µM; shares compounds with HTR2A ag; 2,300 compounds, 19% hits; CHO-K1 PathHunter beta-arrestin recruitment, luminescence; DMSO 0%, 30 µM serotonin 100%; AID 624381;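 active means mean activation across triplicates above the hit threshold derived in the original primary screen, cut at about 15% in these data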
# Starred values were filed as active, the others as inactive; ? = inconclusive; . = no result given. Shown are actives, neighbours in structure and some others; about 1.8% of the full set was active somewhere.
SMILES,LANA-H2A inh,NOD2-RIPK2 inh,HTR2A ag,Rtt109 Vps75,TLR9-MyD88 inh,TLR4-MyD88 BLA,OPRM1 ag,HTR2A ag conf
Cc1csc(=O)n1CC(=O)OCC(=O)NNC(=O)c1ccc([N+](=O)[O-])cc1,0,-11,15*,12,4,.,0,1
C[C@@H]1CN([C@@H](C)CO)C(=O)CCCn2nncc2CO[C@@H]1CN(C)C(=O)c1ccc(N2CCN(C)CC2)cc1,.,-6,-2,.,-10,.,.,.
COc1ccc(NC(=O)C2CCCN2S(=O)(=O)c2ccc3c(c2)C(C)(C)C(=O)N3C)cc1 (stereo unspecified),.,5,34*,.,.,.,0,-3
Cc1cc2cc(CCNC(=O)CCc3ccccc3)c(=O)[nH]c2cc1C,1,1,22*,6,5,.,-1,-3
CC(=O)N1CCc2cc(C(=O)CN3CCN(c4cccc(Cl)c4)CC3)ccc21,2,-3,25*,1,-4,0,-1,90*
c1cc(-c2cc3c(o2)CCCC3OCCN2CCOCC2)cs1 (stereo unspecified),.,0,-1,.,.,.,.,.
NC(=O)c1nsc(C(=O)N(c2ccccc2F)C(C(=O)NCc2ccc(F)cc2)c2ccc(O)cc2)c1N (stereo unspecified),0,-3,23*,-7,4,.,0,2
COC(=O)c1cc2ccsc2n1CC(=O)Nc1ccc(N(C)C)cc1,2,3,0,0,3,2,.,.
C[C@@H](NC(=O)Cn1cnc2c(OCc3ccccc3)ncnc21)c1cccc2ccccc12,2,-10,16*,-6,-2,.,.,-1
Nc1[nH]c(C(=O)c2ccccc2)c(-c2ccc(Cl)cc2Cl)c1C(=O)c1ccc(Cl)c(Cl)c1,.,-14,-1,.,.,.,.,.
Cc1nc(SCC(=O)NCCc2ccc(Cl)cc2)nc(C)c1C,0,-2,15*,.,-3,-1,-1,-5
Cc1cccc(C)c1NC(=O)c1sc(N)nc1-c1ccccc1,-1,4,19*,-4,2,-20,0,-2
C#CCOCCOCCOCCNc1nc(N2CCN(C(=O)CCCCCCCCCCNC(=O)[C@H](CO)n3cc(CCCSC)nn3)CC2)nc(N2CCN(C(=O)CCCCCCCCCCNC(=O)[C@H](CCCCN)n3cc(C[C@@H](C)CC)nn3)CC2)n1,4,.,.,.,.,.,.,.
O=C(CCN1CCN(c2ccccc2F)CC1)Nc1ccc2c(c1)OCO2,3,-4,18*,.,2,2,0,59*
COc1ccc(/C=N/NC(=O)c2ccc(NC(=O)C3CCCCC3)cc2)cc1O,-6,-18,20*,12,-8,.,-1,-3
O=C(Nc1ccc(N2CCOCC2)cc1)c1csc([C@H]2C[C@H](O)[C@@H](CO)O2)n1,.,-3,4,.,.,.,.,.
COc1ccccc1CNC(=O)C1CCC(CNS(=O)(=O)c2ccc(F)cc2)CC1 (stereo unspecified),-1,-4,21*,10,4,.,-1,2
CCc1ccc(OC(C)C(=O)N(Cc2ccco2)C2CCS(=O)(=O)C2)cc1 (stereo unspecified),1,-5,23*,-12,-8,.,-1,-5
CCCCn1c(N)c(N(CCOC)C(=O)c2ccc(-c3ccc(C(C)=O)cc3)o2)c(=O)[nH]c1=O,-1,-4,15*,6,-3,.,-1,0
C[C@H](CO)N1C[C@H](C)[C@@H](CN(C)Cc2ccc(Oc3ccccc3)cc2)Oc2c(NC(=O)c3ccncc3)cccc2C1=O,1,0,-7,9,-7,.,.,.
CCn1c(=O)ccc2cc([N+](=O)[O-])ccc21,0,-4,14*,4,0,12,-1,2
COc1ccccc1CNS(=O)(=O)c1c(C)nc2scc(C)n2c1=O,0,-2,15*,-4,5,.,0,1
O=C(OCc1cccc(F)c1)c1ccc2c(=O)n3c(nc2c1)CCC3,-19,-4,18*,28,1,.,-1,-4
COc1ccc(CN(C(=O)/C=C/C(=O)c2ccc(OC)cc2O)C(C(=O)NC2CCCCC2)c2ccncc2)cc1 (stereo unspecified),3,4,-1,7,-9,-28,.,.
Cc1ccc(N2C(S)=C(C#N)C(=O)NC2c2cccs2)cc1 (stereo unspecified),-4,-12,-3,?,-3,5,.,.
SMILES,LANA-H2A inh,NOD2-RIPK2 inh,HTR2A ag,Rtt109 Vps75,TLR9-MyD88 inh,TLR4-MyD88 BLA,OPRM1 ag,HTR2A ag conf
CCOC(=O)C1=CC[C@@H](c2ccccc2)N(S(=O)(=O)c2ccc(C)cc2)[C@H]1c1ccc(C#N)cc1,.,7,0,.,.,.,.,.
Nc1ccc(S(=O)(=O)NC2(C(F)(F)F)NC(=O)N(Cc3ccccc3)C2=O)cc1 (stereo unspecified),-3,1,-7,-2,-11,.,.,.
Cc1cccc(C)c1C(O)c1ncc(-c2ccccc2Cl)[nH]1 (stereo unspecified),.,-8,-9,.,.,.,.,.
NC(=O)c1ccc(/C=N/O)[n+](Cc2ccccc2)c1,4,12,16*,8,4,.,-1,-3
Cc1ccc(S(=O)(=O)N2CCOCC2)cc1NC(=O)COC(=O)c1ccc2c(c1)OCCO2,-1,4,17*,8,-3,6,-1,-3
CN(C)S(=O)(=O)c1cccc(NC(=S)NNC(=O)c2cc3ccccc3cc2O)c1,0,0,-2,15,5,.,.,.
O=C(NC(=S)Nc1ccccc1N1CCCCC1)c1ccc(F)cc1Cl,0,2,17*,-24,4,.,-1,-5
Cc1cc(NS(=O)(=O)c2ccc(NC(=S)NC(=O)c3ccc(F)cc3)cc2)no1,-3,-4,-1,1,-3,-7,.,.
COc1ccc(S(=O)(=O)N2c3ccccc3NC(=O)CC2C)cc1 (stereo unspecified),-1,-9,19*,-1,-1,.,-1,-3
C[C@@H]1CNC(=O)c2c(C(=O)NC3CCN(C(=O)OC(C)(C)C)CC3)ncn21,.,-5,-1,.,.,.,.,.
O=C(NC1CCCC1)C1CCCN1S(=O)(=O)c1cccc2cccnc12 (stereo unspecified),-1,-4,22*,0,-1,-7,0,-1
Nc1nc(-c2ccccc2)c(-c2ccccc2)n1N,-3,-1,-1,.,5,.,.,.
COc1ccc(COC(=O)C2=C(C)NC(=O)NC2c2cccc(Br)c2)cc1 (stereo unspecified),1,4,16*,5,-3,.,0,16*
O=C(NCc1ccccc1)c1cc(C2CCCCN2S(=O)(=O)c2cccs2)on1 (stereo unspecified),.,0,-3,.,.,.,.,.

# Screens: PubChem BioAssay, several laboratories
